The values that follow come from PubChem BioAssay (NCATS).

The structures appear in SMILES notation. Inconclusive results are not listed. Calls of active or inactive are those of the source. Unless noted, calls come from the whole dose curve; as a rule, active = well fitted curve in the direction sought with a large enough effect; inconclusive = small, poorly fitted or top-dose-only effect, or another doubt; inactive = no such curve, though single readings can be large; an effect the other way counts as inactive or inconclusive.

Test [1] deals with Glucocorticoid receptor (Homo sapiens) (UniProt P04150). The test can be described thus: GR-EFC Redistribution (AID 451; calls by dose curve; note: potency is the fitted concentration of half-maximal effect). The note with it: CHO-K1 GR-EFC translocation, beta-gal luminescence, 2 h. The procedure, abridged:
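CHO-K1 cells stably expressing nuclear-localized β-gal enzyme acceptor and GR fused C-terminally to the enzyme donor fragment; ligand-driven nuclear translocation restores β-gal by complementation. Compounds titrated up to 46 uM final, 2 h at 37 °C; luminescence read.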

Test [2] addresses Mitogen-activated protein kinase 10 (Mus musculus) (UniProt Q61831). The experiment in a line: JNK3 AlphaScreen Assay (AID 530; active = well fitted curve in either direction with a large enough effect, not every such curve was filed as active;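 note: kinase came from lysate of stimulated human HepG2 cells; signal reports phosphorylation of biotinylated GST-cJun 1-79 at Ser73 with 10 µM ATP; % is set by controls: 0 for no effect and ±100 for the full control effect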). Particulars: JNK3 lysate, c-Jun phosphorylation; series mostly up to 25.6 µM. The procedure, abridged:
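JNK3 came from HepG2 lysates pre-activated with IL-1beta and TNF-alpha and phosphorylated biotinylated GST-cJun (1-79) at 10 uM ATP, pH 7.6, room temperature. Compounds were titrated. AlphaScreen signal used anti-phospho-cJun (Ser73) antibody.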
(In Alpha technology, singlet oxygen from a donor bead excites a nearby acceptor bead.)

Test [3] deals with 3',5'-cyclic-AMP phosphodiesterase 4B (Homo sapiens) (UniProt Q07343). The experiment in a line: qHTS Assay for Inhibitors of PDE-IV (AID 607; active = well fitted activation curve with a large enough effect in the main read-out, with a control signal flat, not every such curve was filed as active; note: % of control where 0% means no effect). The note with it: HEK293 ACTOne CNG channel cells, membrane potential fluorescence; series mostly up to 22.9 µM. The procedure, abridged: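 Live HEK293 cells with a modified cyclic nucleotide-gated (CNG) channel report intracellular cAMP via membrane-potential dye fluorescence (ex 535/em 590 nm). Endogenous PDE-IV was targeted. Compounds were tested at up to 22.9 uM final; RO 20-1724 100 uM served as control.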
3',5'-cyclic-AMP phosphodiesterase 4B (Homo sapiens), sequence (Q07343 whole entry, looked up): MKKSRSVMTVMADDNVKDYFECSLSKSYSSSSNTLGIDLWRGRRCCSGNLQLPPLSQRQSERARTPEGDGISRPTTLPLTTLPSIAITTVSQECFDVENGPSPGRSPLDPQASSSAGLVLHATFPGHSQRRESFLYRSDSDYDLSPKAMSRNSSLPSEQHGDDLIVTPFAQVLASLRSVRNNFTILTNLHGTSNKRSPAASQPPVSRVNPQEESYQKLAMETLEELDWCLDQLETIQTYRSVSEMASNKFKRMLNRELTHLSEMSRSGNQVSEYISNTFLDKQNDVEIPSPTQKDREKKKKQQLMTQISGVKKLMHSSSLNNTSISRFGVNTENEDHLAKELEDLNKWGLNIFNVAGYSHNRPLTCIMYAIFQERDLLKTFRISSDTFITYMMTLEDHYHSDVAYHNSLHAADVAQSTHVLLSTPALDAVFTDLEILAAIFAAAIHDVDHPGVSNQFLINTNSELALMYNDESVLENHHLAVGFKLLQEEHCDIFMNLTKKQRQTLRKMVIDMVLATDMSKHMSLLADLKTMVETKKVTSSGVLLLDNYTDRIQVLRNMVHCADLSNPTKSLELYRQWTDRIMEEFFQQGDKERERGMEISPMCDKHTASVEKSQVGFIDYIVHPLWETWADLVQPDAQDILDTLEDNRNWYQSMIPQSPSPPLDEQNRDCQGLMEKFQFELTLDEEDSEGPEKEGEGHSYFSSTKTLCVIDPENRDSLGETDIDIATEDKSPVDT
(In general: qHTS replaces the single test concentration by a dilution series.)

A short description of test [4]: qHTS Assay for Lipid Storage Modulators (AID 1519; calls by dose curve; for activity change, negative = inhibition: % is set by controls: 0 for no effect and ±100 for the full control effect). Particulars: Drosophila S3 cells, BODIPY lipid droplet/cell ratio, laser cytometry, cells loaded with oleic acid; for activity change, negative = inhibition: at 25.7 µM (top of the series). Summed up: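 Cells seeded at 5,000 per well were treated with compounds over a concentration series and loaded with oleic acid (400 uM, as added). Lipid droplet fluorescence (488 nm excitation, 500-530 nm channel) was read by laser-scanning cytometry and normalized to 20 uM Triacsin C.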

Test [5] addresses Ubiquitin carboxyl-terminal hydrolase 1 (Homo sapiens) (UniProt O94782). The experiment in a line: Inhibitors of USP1/UAF1: Pilot qHTS (AID 504865).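 Note: rhodamine fluorescence freed from ubiquitin-rhodamine substrate followed over time; top concentration of the series differs between compounds; % is set by controls: 0 for no effect and ±100 for the full control effect; nearly all actives have a fitted effect of over 35% in size.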 The note with it: purified USP1/UAF1, Ub-rhodamine cleavage fluorescence; series mostly up to 114 µM. The procedure, abridged: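 1nM USP1/UAF1 + cpd, 15 min RT; start w/ Ub-Rho 150nM final; kinetic FL 480/540 nm, 6 reads q60 s. Buffer 50mM HEPES pH 7.8, 0.5mM EDTA, 1mM TCEP, 0.01% Tween-20, 0.1 mg/ml BSA.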

In test [6] the target is ATP-dependent 6-phosphofructokinase (Trypanosoma brucei brucei) (UniProt O15648). The test can be described thus: qHTS Assay to Find Inhibitors of T. brucei phosphofructokinase: hit validation (AID 492961).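 Note: luminescence reports ADP formed as PFK phosphorylates fructose-6-phosphate with ATP; % is set by controls: 0 for no effect and ±100 for the full control effect.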 The note with it: T. brucei PFK, ADP-Glo luminescence; series mostly up to 24.3 µM. The procedure, abridged: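 PFK 1.25 nM, F6P 0.5 mM, ATP 0.1 mM, MgCl2 5 mM, 0.1 M TEA pH 8.0, Tween20 0.01%, BSA 0.1%; 45 min RT. ADP-Glo two-step detection, luminescence. qHTS titration; curve fitting with curve-class categorization.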
ATP-dependent 6-phosphofructokinase (Trypanosoma brucei brucei), sequence (O15648 whole entry, looked up): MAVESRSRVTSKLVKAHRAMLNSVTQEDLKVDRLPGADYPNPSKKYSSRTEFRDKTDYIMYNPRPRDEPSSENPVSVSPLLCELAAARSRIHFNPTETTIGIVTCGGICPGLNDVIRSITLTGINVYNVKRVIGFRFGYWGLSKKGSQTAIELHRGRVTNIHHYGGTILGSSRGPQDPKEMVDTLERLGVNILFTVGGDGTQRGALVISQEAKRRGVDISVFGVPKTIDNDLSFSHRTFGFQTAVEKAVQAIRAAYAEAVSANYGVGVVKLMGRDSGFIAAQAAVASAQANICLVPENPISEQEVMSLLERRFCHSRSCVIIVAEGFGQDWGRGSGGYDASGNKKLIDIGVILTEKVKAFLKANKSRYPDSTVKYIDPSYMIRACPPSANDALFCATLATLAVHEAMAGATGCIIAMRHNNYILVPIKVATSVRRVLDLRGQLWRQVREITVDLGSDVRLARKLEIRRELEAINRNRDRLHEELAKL

The nature of test [7]: qHTS profiling for inhibitors of Plasmodium falciparum proliferation (AID 504749).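 Note: 0% = DMSO vehicle and full inhibition = artemisinin control; nearly all actives have a fitted effect of over 60% in size.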 Particulars: P. falciparum in erythrocytes, SYBR Green DNA, 72 h, at 12.8 µM (top of the series). The procedure, abridged:
(§1)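 P. falciparum-infected erythrocytes (0.3% parasitemia, 2.5% hematocrit final) were exposed to compounds for 72 h at 37 C in 5% CO2, then lysed with SYBR Green buffer overnight at room temperature; parasite DNA fluorescence was normalized to artemisinin and DMSO controls.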

A further test relates to AS120. The test is described as above. Particulars: P. falciparum in erythrocytes, SYBR Green DNA, 72 h; series mostly up to 12.8 µM. The procedure, abridged: as §1
The test system of a further test is C2A. Described as above. The note with it: P. falciparum in erythrocytes, SYBR Green DNA, 72 h; series mostly up to 12.8 µM. Summed up: as §1
Another test concerns CP191. The description is as above. The note with it: P. falciparum in erythrocytes, SYBR Green DNA, 72 h; series mostly up to 12.8 µM. Summed up:
as §1

The next test concerns CP217. The description is as above. Particulars: P. falciparum in erythrocytes, SYBR Green DNA, 72 h; series mostly up to 12.8 µM. Summed up:
as §1

For the next test, the system named is CP305. The description is as above. The note with it: P. falciparum in erythrocytes, SYBR Green DNA, 72 h; series mostly up to 12.8 µM. The procedure, abridged: as §1
The next test relates to CP329. The test is described as above. Particulars: P. falciparum in erythrocytes, SYBR Green DNA, 72 h; series mostly up to 12.8 µM. The procedure, abridged:
as §1

In the next test the test system is ECU. Described as above. The note with it: P. falciparum in erythrocytes, SYBR Green DNA, 72 h; series mostly up to 12.8 µM. The procedure, abridged:
as §1

A further test deals with FAB9. The test is described as above. Particulars: P. falciparum in erythrocytes, SYBR Green DNA, 72 h; series mostly up to 12.8 µM. The procedure, abridged: as §1
The next test relates to PC15. Described as above. The note with it: P. falciparum in erythrocytes, SYBR Green DNA, 72 h; series mostly up to 12.8 µM. The procedure, abridged: as §1
Another test deals with PC49. The test is described as above. Particulars: P. falciparum in erythrocytes, SYBR Green DNA, 72 h; series mostly up to 12.8 µM. The procedure, abridged: as §1
The subject of a further test is TAB165. The test is described as above. Particulars: P. falciparum in erythrocytes, SYBR Green DNA, 72 h; series mostly up to 12.8 µM. Summed up:
as §1

The target in test [8] is Luciferin 4-monooxygenase (Photinus pyralis) (UniProt P08659). The test can be described thus: Biochemical firefly luciferase enzyme assay for NPC (AID 624030).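 Note: purified P. pyralis luciferase at 10 nM with luciferin and ATP substrate; 0% = DMSO and -100% = full luciferase inhibition by PTC124 control; nearly all actives have a fitted effect of over 70% in size.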 Particulars: purified P. pyralis luciferase, luminescence, 5 min; series mostly up to 24.9 µM. The procedure, abridged: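 Counter-screen for direct inhibition of the luciferase enzyme by approved-drug library compounds, run at 10 nM enzyme in 50 mM Tris acetate (final). Luminescence was read within 5 min of enzyme-buffer addition and normalized to PTC124 versus DMSO (0%).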
Luciferin 4-monooxygenase (Photinus pyralis), sequence (P08659 whole entry, looked up): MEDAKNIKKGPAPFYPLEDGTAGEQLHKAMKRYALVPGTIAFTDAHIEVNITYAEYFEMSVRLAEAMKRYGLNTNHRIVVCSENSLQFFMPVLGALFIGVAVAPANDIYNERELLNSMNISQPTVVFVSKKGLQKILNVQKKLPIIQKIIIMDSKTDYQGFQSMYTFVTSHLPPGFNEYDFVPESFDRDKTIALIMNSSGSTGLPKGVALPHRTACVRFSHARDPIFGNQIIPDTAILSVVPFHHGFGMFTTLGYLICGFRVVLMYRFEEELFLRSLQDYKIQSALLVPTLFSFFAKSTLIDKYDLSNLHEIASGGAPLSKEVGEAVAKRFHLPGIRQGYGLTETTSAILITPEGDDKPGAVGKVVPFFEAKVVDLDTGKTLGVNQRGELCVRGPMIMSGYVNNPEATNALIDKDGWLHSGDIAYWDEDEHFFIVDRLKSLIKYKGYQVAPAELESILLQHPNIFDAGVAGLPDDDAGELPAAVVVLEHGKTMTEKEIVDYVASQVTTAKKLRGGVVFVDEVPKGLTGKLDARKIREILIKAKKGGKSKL

The test system of another test is N140. The test can be described thus: qHTS profiling for inhibitors of Plasmodium falciparum proliferation (AID 504749).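 Note: 0% = DMSO vehicle and full inhibition = artemisinin control; nearly all actives have a fitted effect of over 60% in size.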 The note with it: P. falciparum in erythrocytes, SYBR Green DNA, 72 h; series mostly up to 12.8 µM. The procedure, abridged:
as §1

Where [9] appears, read: measured here: cell count channel max response.
Setting [10] is: measured here: lipid channel max response.

Glucocorticoid receptor (Homo sapiens), sequence (P04150 whole entry, looked up, the tested form may be a part): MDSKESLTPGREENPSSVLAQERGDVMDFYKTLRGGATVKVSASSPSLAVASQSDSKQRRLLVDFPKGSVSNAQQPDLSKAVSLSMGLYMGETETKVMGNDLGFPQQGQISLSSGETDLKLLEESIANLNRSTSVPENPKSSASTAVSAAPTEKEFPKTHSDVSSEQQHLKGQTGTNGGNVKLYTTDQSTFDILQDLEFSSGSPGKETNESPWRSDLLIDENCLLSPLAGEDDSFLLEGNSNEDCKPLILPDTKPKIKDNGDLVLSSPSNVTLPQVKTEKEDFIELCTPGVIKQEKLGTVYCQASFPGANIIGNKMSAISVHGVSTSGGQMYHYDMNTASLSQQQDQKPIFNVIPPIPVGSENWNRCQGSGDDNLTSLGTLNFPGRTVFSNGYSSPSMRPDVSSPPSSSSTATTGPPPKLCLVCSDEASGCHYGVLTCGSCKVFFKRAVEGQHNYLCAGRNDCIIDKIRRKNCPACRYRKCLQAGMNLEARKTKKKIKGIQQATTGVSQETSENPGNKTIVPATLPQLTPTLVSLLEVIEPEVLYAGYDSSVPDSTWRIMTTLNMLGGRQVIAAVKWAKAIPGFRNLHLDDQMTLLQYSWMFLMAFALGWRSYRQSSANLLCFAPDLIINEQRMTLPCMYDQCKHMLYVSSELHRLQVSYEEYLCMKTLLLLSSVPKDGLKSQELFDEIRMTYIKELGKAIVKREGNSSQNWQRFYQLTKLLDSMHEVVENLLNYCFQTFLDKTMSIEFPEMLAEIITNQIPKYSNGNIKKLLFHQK
Ubiquitin carboxyl-terminal hydrolase 1 (Homo sapiens), sequence (O94782 whole entry, looked up): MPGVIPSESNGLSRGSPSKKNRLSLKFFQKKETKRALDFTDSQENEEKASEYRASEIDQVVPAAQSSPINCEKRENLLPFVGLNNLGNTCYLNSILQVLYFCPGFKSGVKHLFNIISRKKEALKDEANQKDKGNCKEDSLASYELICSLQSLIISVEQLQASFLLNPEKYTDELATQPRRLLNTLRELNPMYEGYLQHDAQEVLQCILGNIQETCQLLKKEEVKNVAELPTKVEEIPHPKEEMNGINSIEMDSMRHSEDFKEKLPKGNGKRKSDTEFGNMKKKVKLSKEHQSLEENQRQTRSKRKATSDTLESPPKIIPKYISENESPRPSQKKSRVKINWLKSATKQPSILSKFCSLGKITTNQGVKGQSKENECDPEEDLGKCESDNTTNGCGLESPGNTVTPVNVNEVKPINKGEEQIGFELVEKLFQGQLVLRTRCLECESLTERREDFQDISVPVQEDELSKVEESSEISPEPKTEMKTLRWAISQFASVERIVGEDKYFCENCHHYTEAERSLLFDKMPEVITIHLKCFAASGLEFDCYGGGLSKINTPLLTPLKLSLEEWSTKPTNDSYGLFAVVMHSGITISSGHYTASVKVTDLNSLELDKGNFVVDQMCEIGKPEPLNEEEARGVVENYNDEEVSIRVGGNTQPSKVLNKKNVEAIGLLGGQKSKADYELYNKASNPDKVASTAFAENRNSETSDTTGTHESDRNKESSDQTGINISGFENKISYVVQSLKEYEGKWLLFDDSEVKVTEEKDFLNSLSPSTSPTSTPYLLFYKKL

Take `COc1cc2c(cc1OC)-c1cc3ccc(OC)c(OC)c3c[n+]1CC2`: the Potency in test [1] was > 20.6 µM (inactive). The Potency entry in test [2] and in test [5] was “inactive” in each case. The compound was called inactive in test [3]. Besides, the activity change, negative = inhibition in [4] was 1.8% (inactive). Besides, the max response in [4] (setting [9]) was -8.72%; in test [4] (setting [10]), -7.96%.
For the compound `C=C(C)[C@H]1CC[C@]2(CO)CC[C@]3(C)[C@@H](CC[C@H]4[C@@]5(C)CC[C@@H](O)C(C)(C)[C@@H]5CC[C@@]43C)[C@H]12`, the Potency in test [1] was > 20.6 µM (inactive). The Potency entry in [2] and in test [5] was “inactive” each time. The compound was classed as inactive in test [3]. Moreover, the activity change, negative = inhibition in test [4] is -10.7% (inactive). Besides, the max response in [4] (setting [9]) is -12.9%; in test [4] (setting [10]), -22.1%.
On to `CCC(=O)[C@@]1(C)[C@H](C)C[C@@H]2[C@@H]3CCC4=CC(=O)C=C[C@@]4(C)[C@H]3[C@H](O)C[C@]21C`, for which the Potency in [1] is 0.00311 µM (active). The Potency entry (in test [2]; with AS120; in the test on C2A; with CP191; with CP217; in the test on CP305) was “inactive” in each case. For the same compound, the Potency result in the test on CP329, in the test on ECU, with FAB9, in the test with PC15, in the test on PC49 and in the test on TAB165 was “inactive” each time. For the same compound, the call in [3] and in test [6] was inactive. For the same compound, the activity change, negative = inhibition in test [4] is -1.25% (inactive). The max response is -14.6% in test [4] (setting [9]) and -19.8% in [4] (setting [10]). Further, the activity, negative = inhibition is -6.51% (inactive) in test [7] (parasite line A) and 3.51% (inactive) in test [7] (parasite line B).
In the case of `O=C(OC[C@@H](O)CO)c1ccccc1Nc1ccnc2cc(Cl)ccc12`, the Potency result (in test [2]; in test [8]; with AS120; in the test with C2A; in the test with CP191; with CP217) was “inactive” in each case. The Potency entry with CP305, in the test on CP329, in the test with ECU, in the test with FAB9, with N140 and in the test on PC15 was “inactive” throughout. The Potency entry in the test on PC49 and with TAB165 was “inactive” in each case. Moreover, the compound was called inactive in [3] and in test [6]. The activity change, negative = inhibition in test [4] was -2.54% (inactive). The max response stood at 9.55% in test [4] (setting [9]) and 3.2% in test [4] (setting [10]). Also, the values for the activity, negative = inhibition in [7] (parasite line A) and in test [7] (parasite line B) were -14.6% (inactive) and -22.4% (inactive), respectively.
For the compound `NC(=O)N[C@H]1NC(=O)NC1=O`, the Potency in test [1] was > 20.6 µM (inactive). For the same compound, in test [3], the outcome was inactive. For the same compound, the activity change, negative = inhibition in test [4] is -0.627% (inactive). Moreover, the max response in [4] (setting [9]) was 21.8%; in test [4] (setting [10]) it was 17.1%. Further, the Potency result (in test [8]; in the test with AS120; in the test on C2A; in the test on CP191; with CP217; in the test with CP305) was “inactive” each time. The Potency result in the test with CP329, in the test with ECU, in the test with FAB9, with N140, in the test with PC15 and in the test with PC49 was “inactive” in each case. Further, the Potency result with TAB165 is “inactive”. In addition, the activity, negative = inhibition in test [7] (parasite line A) was 2.27% (inactive); in test [7] (parasite line B), 16.7% (inactive).
